# Source: PubChem BioAssay
# In the library only some 3% were active in any assay of this set; here they are far more common.
# SKOV3 invasion – ovarian cancer metastasis inhibition, 3D TME model; SKOV3ip1-GFP adhesion/invasion on 3D omental model, fluorescence; AID 1963576; Potency, µM (doses to about 45.8 µM), for the others: at the top dose activity change, negative = inhibition, hits mostly inhibitors; hit rate 0.1% among 46,000;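 note: potency is the fitted concentration of half-maximal effect; plate controls were DMSO wells for no effect and tomatine positive control wells for full effect; nearly all actives have a fitted effect of over 65% in size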
#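 Primary human omental fibroblast/mesothelial 3D culture pre-formed 48 h. SKOV3ip1-GFP cells added with compounds (0.36-46 umol/L), incubated 2 h RT/16 h 37 C, fixed; GFP cells quantified at 488/509 nm.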
# PMP22 txn prim – PMP22 gene transcription modulation | S16 Pmp22-F2sN Schwann cells, FLuc/NLuc coincidence luminescence, 24 h | Potency, µM (doses to about 57.5 µM), for inactives: at the highest dose activity change, negative = inhibition, usual class: inhibitors | hit rate 2% among 43,000 | AID 1508649; active = clear falling dose curves in both reporters; inconclusive = both reporters move, but less clearly or upward; inactive = either reporter flat; the % is the NLuc reporter signal; note: potency is the fitted concentration of half-maximal effect; % is set by controls: 0 for no effect and ±100 for the full control effect
#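 qHTS, 1536-well. Cells seeded, compounds added by pin tool, 24 h 37C. Nano-Glo reagent 1 (lysis/FLuc), 10 min RT, read; Stop&Glo, 10 min RT, read NLuc.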
# p53null 32C kill – selectivity test: cytotoxicity in p53 null cells, permissive temperature | H1299-neo p53 null cells, ATP luminescence, 24 h, 32C | Potency, µM (highest dose often 46.1 µM), for inactives: top-dose activity change, negative = cytotoxicity, most hits filed as cytotoxic | hit rate 0.62% among 55,000;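 note: potency is the fitted concentration of half-maximal effect; 0% = DMSO only and -100% = full killing by 100 µM tamoxifen; nearly all actives have a fitted effect of over 55% in size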
#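 Luminescent ATP readout gave cell viability of p53-null H1299-neo cells after a 24 h compound exposure at the permissive 32C. Titrations ran up to 46 uM, and AC50s were fitted with the standard Hill equation.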
# S16 viability – toxic to S16 Pmp22-F2sN Schwann cells. S16 Pmp22-F2sN Schwann cells viability, CellTiter-Glo, 24 h. Potency, µM (highest dose often 57.5 µM), for the others: at the highest dose activity change, negative = cytotoxicity, hits mostly cytotoxic. hit rate 0.48% among 43,000; note: potency is the fitted concentration of half-maximal effect; % is set by controls: 0 for no effect and ±100 for the full control effect; nearly all actives have a fitted effect of over 65% in size
#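 Viability was measured by CellTiter-Glo luminescence (15 min, room temperature). This followed 24 h at 37 °C of compound exposure (23 nL pin transfer) in S16 Pmp22-F2sN Schwann cells, 500-1,000 per well.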
# mTORC1 inh – inhibitors of mTORC1 signaling in Tsc2-/- p53-/- MEF cells; hit rate 0.78% among 44,000; Potency, µM (top dose mostly 38.3 µM), inactives show at the highest dose activity change, negative = inhibition, actives largely listed as inhibitors; Tsc2-/- p53-/- MEF, phospho-rpS6 immunofluorescence/PI, 24 h; AID 493208;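 note: potency is the fitted concentration of half-maximal effect; plate controls were DMSO for no effect and rapamycin for full effect; nearly all actives have a fitted effect of over 50% in size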
#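 Tsc2-/-, p53-/- MEFs (empty-vector stable line) in DMEM + 10% FBS were treated with compounds 24 h at 37 degree Celsius, fixed, and immunostained for phospho-rpS6 (Alexa-488) with propidium iodide counterstain. Laser-scanning cytometry gave % positive cells, normalized against 7.5 nM rapamycin and DMSO.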
# p53null 39C kill – kills p53 null cells at the nonpermissive temperature. H1299 p53-null (neo) cells, 39C, ATPlite viability, 24 h. Potency, µM (highest dose often 46.1 µM), for the others: at the top dose activity, negative = cell killing, most hits filed as cytotoxic. hit rate 0.97% among 55,000. AID 904;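 note: potency is the fitted concentration of half-maximal effect; 0% = DMSO only and -100% = full killing by 100 µM tamoxifen; nearly all actives have a fitted effect of over 50% in size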
#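 Concentration-response (up to 46 uM) was run for 24 h at the nonpermissive 39C on H1299-p53A138V or H1299-neo cells. ATP content was measured with ATPlite luminescence. AC50 values were Hill-modeled after normalizing between DMSO and 100 uM tamoxifen killing.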
# NLuc saturating – NanoLuc enzyme inhibition artifact for PMP22 screen. shares compounds with PMP22 txn prim. Secreted NLuc enzyme (filtered S16 cell medium), Nano-Glo luminescence. Potency, µM (doses to about 57.5 µM), for the others: top-dose activity change, negative = inhibition, usual class: inhibitors. hit rate 4% among 690; note: potency is the fitted concentration of half-maximal effect; % is set by controls: 0 for no effect and ±100 for the full control effect
# NLuc Km ctr – inhibits NanoLuc under Km conditions, PMP22 counter-screen; shares compounds with PMP22 txn prim; secreted NLuc enzyme, coelenterazine luminescence, Km conditions; Potency, µM (top dose mostly 57.5 µM), inactives show top-dose activity change, negative = inhibition, usual class: inhibitors; hit rate 5% among 690; AID 1508639; note: potency is the fitted concentration of half-maximal effect; % is set by controls: 0 for no effect and ±100 for the full control effect
# FLuc counter – inhibits firefly luciferase, PMP22 counter-screen | Potency, µM (doses to about 57.5 µM), for inactives: at the top dose activity, negative = inhibition, actives largely listed as inhibitors | purified P. pyralis FLuc, luminescence, 10 min | shares compounds with PMP22 txn prim | 690 tested, under 10 active; note: % of control where 0% means no effect
# Target sequence (P08659 whole entry, looked up): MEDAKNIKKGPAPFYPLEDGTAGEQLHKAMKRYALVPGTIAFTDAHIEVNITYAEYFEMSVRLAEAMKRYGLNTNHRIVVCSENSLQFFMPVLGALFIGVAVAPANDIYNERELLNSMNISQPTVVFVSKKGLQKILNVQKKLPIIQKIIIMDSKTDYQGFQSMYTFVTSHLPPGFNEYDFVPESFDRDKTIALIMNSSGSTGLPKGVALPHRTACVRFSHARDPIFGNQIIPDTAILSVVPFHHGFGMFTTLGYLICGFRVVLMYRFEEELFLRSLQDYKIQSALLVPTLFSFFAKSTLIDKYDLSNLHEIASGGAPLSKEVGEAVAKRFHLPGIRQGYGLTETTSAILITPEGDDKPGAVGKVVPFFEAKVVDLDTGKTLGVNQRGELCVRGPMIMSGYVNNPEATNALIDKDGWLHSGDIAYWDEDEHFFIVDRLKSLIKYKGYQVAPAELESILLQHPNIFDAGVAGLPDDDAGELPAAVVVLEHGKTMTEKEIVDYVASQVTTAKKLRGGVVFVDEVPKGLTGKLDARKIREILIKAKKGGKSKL
# S16 F2sN tox cnf – S16 Schwann cell cytotoxicity, confirmatory; shares compounds with PMP22 txn prim; S16 Schwann cells viability, CellTiter-Glo ATP luminescence, 24 h; Potency, µM (series often up to 57.5 µM), inactives show at the top dose activity change, negative = viability loss, usual class: cytotoxic; hit rate 7% among 690; AID 1508641; note: potency is the fitted concentration of half-maximal effect; % is set by controls: 0 for no effect and ±100 for the full control effect
# PMP22 txn conf – PMP22 transcription modulation, confirmatory; Potency, µM (series often up to 57.5 µM), without a hit: at the highest dose activity change, negative = inhibition, most hits filed as inhibitors; hit rate 22% among 690; shares compounds with PMP22 txn prim; S16 Schwann cells Pmp22-F2sN, dual luciferase, 24 h; active = clear falling dose curves in both reporters; inconclusive = both reporters move, but less clearly or upward; inactive = either reporter flat; the % is the FLuc reporter signal; note: potency is the fitted concentration of half-maximal effect
# PMP22 prot conf – confirmation of modulators of rat PMP22 protein expression; shares compounds with PMP22 txn prim; S16 Schwann cells Pmp22-HiBiT, luminescence, 48 h; 95 tested, under 10 active; Potency, µM (titrated, usually from 27.9 µM), for the others: at the highest dose activity change, negative = inhibition, actives largely listed as inhibitors; AID 1508647
# Target sequence (P25094 whole entry, looked up): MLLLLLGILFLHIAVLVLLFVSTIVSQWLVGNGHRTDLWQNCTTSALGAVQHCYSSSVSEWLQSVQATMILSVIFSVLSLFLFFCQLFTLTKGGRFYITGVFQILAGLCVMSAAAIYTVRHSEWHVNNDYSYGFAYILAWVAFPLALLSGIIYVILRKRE
# * hit, by the source's call; i = inactive; u = inconclusive; x = no result shown. Unless noted, calls come from the whole dose curve; as a rule, active = well fitted curve in the direction sought with a large enough effect; inconclusive = small, poorly fitted or top-dose-only effect, or another doubt; inactive = no such curve, though single readings can be large; an effect the other way counts as inactive or inconclusive.
SMILES,SKOV3 invasion,PMP22 txn prim,p53null 32C kill,S16 viability,mTORC1 inh,p53null 39C kill,NLuc saturating,NLuc Km ctr,FLuc counter,S16 F2sN tox cnf,PMP22 txn conf,others
CCc1cccc(CC)c1NC(=O)N1Cc2[nH]nc(NC(=O)c3ccc(N4CCN(C)CC4)cc3)c2C1,-40.2%,x,x,x,x,x,x,x,x,x,x,
CCc1ccccc1Nc1nn2c(=O)c3ccc(C(=O)Nc4cc(C)cc(C)c4)cc3nc2s1,0.6%,7.27µM*,12.7%,16.0%,-9.9%,-15.6%,-3.8%,u,-2.6%,21.7µM*,11.5µM*,PMP22 prot conf=-8.5%
CC(=O)OC1C(C)OC(Oc2c(-c3ccc(O)cc3)oc3cc(O)cc(O)c3c2=O)C(O)C1OC(C)=O (centres undefined),-6.7%,x,x,x,x,x,x,x,x,x,x,
COc1ccc(Nc2nc3c(S(=O)(=O)c4ccccc4)nnn3c3ccc(Cl)cc23)cc1,1.5%,8.91µM*,u,u,-9.1%,-25.1%,-0.1%,5.5%,1.3%,u,13.8µM*,PMP22 prot conf=u
CCN1CCOC(=O)C1CC(=O)Nc1cc(Cl)ccc1C (centres undefined),i,10.6µM*,x,u,u,x,-7.7%,0.1%,-5.9%,u,u,
Cc1ccc(CNC(=O)C(=O)NCC(c2ccco2)S(=O)(=O)c2cccs2)cc1 (centres undefined),17.0%,4.1%,-11.6%,6.7%,0.0%,6.5%,x,x,x,x,x,
O=S(=O)(c1ccccc1)c1nc(-c2ccc(F)cc2)oc1N1CCCCCC1,0.3%,u,17.0%,u,2.5%,19.9%,x,x,x,x,x,
Cc1ccc(NC(=O)CSc2ncc3c(n2)-c2ccccc2N(C)S3(=O)=O)c(Cl)c1,-8.5%,6.45µM*,-10.5%,15.4%,1.6%,6.0%,u,3.7%,-3.5%,-14.9%,u,
CCOCCCn1c(=N)c(C(=O)NCC2CCCO2)cc2c(=O)n3cccc(C)c3nc21 (centres undefined),-1.8%,16.3µM*,3.1%,-6.7%,-4.7%,13.5%,-5.4%,-1.7%,4.7%,2.6%,u,
CC(=CC(=O)Nc1ccccc1C(=O)O)c1ccc2ccccc2c1,-13.8%,x,x,x,x,x,x,x,x,x,x,
COc1ccc(-c2onc(C)c2C)cc1S(=O)(=O)NCc1ccc(C)o1,-16.7%,8.91µM*,8.7%,-13.1%,-10.4%,-7.8%,-2.6%,1.4%,10.4%,-10.4%,u,
COc1ccc(NC(=O)Cn2c(=O)cc(C)c3c(C)nn(C)c32)cc1,i,15.8µM*,12.5%,0.8%,-14.2%,-17.1%,-4.3%,-2.8%,3.0%,-3.5%,-13.6%,
Cc1c(C(=O)Nc2ccc(F)cc2)oc2ccc(S(=O)(=O)N3CCCCCC3)cc12,-15.6%,15.2µM*,6.3%,-28.5%,-4.7%,23.7%,-9.6%,-19.5%,0.8%,-7.9%,-35.1%,
CCN1CCOC(=O)C1CC(=O)Nc1cccc(OC)c1 (centres undefined),2.8%,12.7µM*,x,u,20.7µM*,x,-6.2%,-1.5%,5.9%,u,u,
CCC(=O)C1=C(c2cccc([N+](=O)[O-])c2)N(C(=O)CC)n2c(nnc2C2CCCCC2)S1,u,8.43µM*,-3.1%,u,-3.0%,4.7%,-7.4%,4.2%,7.2%,-23.2%,10.9µM*,PMP22 prot conf=u
Cc1nnc(N2CCC(C(=O)NCCc3ccccc3)CC2)c2nn(-c3ccc(Cl)cc3)c(C)c12,-6.2%,3.8%,5.6%,-12.8%,3.1%,u,x,x,x,x,x,
Cc1ccc(OCC(=O)Nc2ccc3[nH]c(=O)sc3c2)cc1,6.5%,15µM*,1.1%,15.0%,-9.7%,-15.7%,-13.3%,-13.9%,-16.2%,19.9%,u,
